CBFb RUNX1 block: inhibitors of human CBF-beta and RUNX1 interaction; AlphaScreen CBFb-His/RUNX1-biotin binding, biochemical; AID 1477; Potency, µM (titrated, usually from 59.8 µM), without a hit: at the highest dose activity, negative = inhibition, most hits filed as inhibitors; 230,000 tested, under 10 active; note: % of control where 0% means no effect
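Room-temperature protein-protein interaction test with 30 nM each of His-tagged CBF-beta and biotinylated RUNX1, 15 min with compound, then 90 min with nickel plus streptavidin beads. Signal read in AlphaScreen mode.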
Six1-Eya2 inh: inhibitors of human Six1/Eya2 interaction; AlphaScreen GST-Six1/His-Eya2 binding, biochemical; stronger effect = lower value; activity change, % (concentration not given with the values); actives 0.56% (n = 360,000); AID 651725; Q15475+O00167; in the data active = activity change below about -65%; inconclusive = mostly about -30% to -63%; note: % is set by controls: 0 for no effect and ±100 for the full control effect
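AlphaScreen luminescence read after one hour at 37 °C in darkness. Pin-transferred compounds met GST-Six1 and His-Eya2 protein (5X stock 250 nM/500 nM) plus glutathione donor and Ni-chelate acceptor beads (5X, 50 ug/mL).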
Eya2 inh: blocks the phosphatase activity of human Eya2; recombinant Eya2, OMFP fluorescence dephosphorylation (OMFP is methylfluorescein phosphate); Potency, µM (top dose mostly 76.9 µM), without a hit: at the top dose activity, negative = inhibition, usual class: inhibitors; actives 0.006% (n = 330,000); note: potency is the fitted concentration of half-maximal effect; % is set by controls: 0 for no effect and ±100 for the full control effect
Target sequence (O00167 whole entry, looked up): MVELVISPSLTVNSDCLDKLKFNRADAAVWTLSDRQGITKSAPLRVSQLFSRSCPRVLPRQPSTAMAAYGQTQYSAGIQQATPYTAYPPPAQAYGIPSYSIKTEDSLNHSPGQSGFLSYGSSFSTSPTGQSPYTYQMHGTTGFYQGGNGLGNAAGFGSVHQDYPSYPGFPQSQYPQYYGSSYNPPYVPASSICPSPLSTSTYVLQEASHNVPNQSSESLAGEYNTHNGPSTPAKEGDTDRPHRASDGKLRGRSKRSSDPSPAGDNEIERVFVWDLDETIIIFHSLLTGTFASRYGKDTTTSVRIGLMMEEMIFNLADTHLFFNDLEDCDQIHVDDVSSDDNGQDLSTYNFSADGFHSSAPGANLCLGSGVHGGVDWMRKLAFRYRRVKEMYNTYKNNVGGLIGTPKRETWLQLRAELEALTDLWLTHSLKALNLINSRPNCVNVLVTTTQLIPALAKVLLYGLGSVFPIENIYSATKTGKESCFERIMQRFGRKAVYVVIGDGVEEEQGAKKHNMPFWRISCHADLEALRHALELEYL
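Eya2 (0.2 uM) preincubated 10 min at ambient with compound, then OMFP substrate added at 50 uM; 10 min reaction in 50 mM HEPES pH 7.5, 50 mM NaCl, 5 uM MgCl2, 0.05% BSA, 1 mM DTT. Fluorescence read at Ex 485/Em 525 nm.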
CtBP-E1A inh: blocks the CtBP interaction with E1A; activity change, % (no concentration beside the values); AlphaScreen GST-E1A/His-CtBP binding, 1536-well; stronger effect = lower value; actives 0.49% (n = 340,000); in the data active = activity change below about -65%; inconclusive = mostly about -30% to -63%; note: % is set by controls: 0 for no effect and ±100 for the full control effect
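Protein mix (5X: 125 nM each GST-E1A, His-CtBP) was incubated with pinned compound 2 h at 37 deg C in dark, in 50 mM Tris pH 8.0 buffer with 300 mM NaCl. Glutathione donor and nickel acceptor beads followed; AlphaScreen signal read after 1 h.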
MBNL1 CUG block: MBNL1-poly(CUG) RNA binding inhibition | Q9NR56 | TR-FRET MBNL1-His/biotin-(CUG)12 binding, 665/545 ratio | Potency, µM (titrated, usually from 57.5 µM), for the others: top-dose activity change, negative = inhibition, actives largely listed as inhibitors | actives 0.036% (n = 280,000); active = well fitted inhibition curve with a large enough effect in the signal ratio, with a control signal flat, not every such curve was filed as active; inconclusive = small, poorly fitted or top-dose-only effect, or effect the other way, or a change in a side signal; inactive = no such curve, though single readings can be large or run the other way; the % refers to the signal ratio; note: potency is the fitted concentration of half-maximal effect; % is set by controls: 0 for no effect and ±100 for the full control effect
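Inhibition of protein-RNA binding appears as loss of TR-FRET between terbium anti-His antibody on MBNL1-His and streptavidin-XL665 on biotin-(CUG)12. Activity is normalized to buffer-only and uninhibited-complex controls.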
L3MBTL1 block: blocks human L3MBTL1; Potency, µM (titrated, usually from 57.1 µM), for the others: at the top dose activity, negative = inhibition, actives largely listed as inhibitors; actives 0.66% (n = 230,000); AlphaScreen L3MBTL1–H3K9me1 peptide binding; note: potency is the fitted concentration of half-maximal effect; % is set by controls: 0 for no effect and ±100 for the full control effect; nearly all actives have a fitted effect of over 60% in size
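Displacement of a biotinylated histone H3(1-15) peptide monomethylated at Lys9 (75 nM) from L3MBTL1 (50 nM) was measured by AlphaScreen after a 30 min room-temperature compound incubation; cefsulodin titration served as intraplate control.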
Starred values were filed as active, the others as inactive; ? = inconclusive; . = no result given; [ ] = another dose, or the depositor's remark. A selection: hits, their analogues and other compounds. The true share with any hit is near 0.89%. Unless noted, calls come from the whole dose curve; as a rule, active = well fitted curve in the direction sought with a large enough effect; inconclusive = small, poorly fitted or top-dose-only effect, or another doubt; inactive = no such curve, though single readings can be large; an effect the other way counts as inactive or inconclusive.

SMILES	CBFb RUNX1 block	Six1-Eya2 inh	Eya2 inh	CtBP-E1A inh	MBNL1 CUG block	L3MBTL1 block
COC(=O)c1ccc(OC(=O)c2ccco2)cc1	-0.9%	?	22.7%	1.7	1.5%	7.5%
CC(C)C(N)c1csc(Nc2ccccn2)n1 (stereo not drawn)	.	-83.2*	.	-90.7*	.	.
Cc1noc(NS(=O)(=O)c2ccc(N/C=C\C(=O)c3ccc4c(c3)OCO4)cc2)c1C	-5.2%	-67.9*	-7.4%	-75.4*	?	-5.5%
O=C(CSc1ccc(-c2ccccn2)nn1)NCc1ccccc1	.	-76.1*	-7.4%	?	-16.1%	.
CCOC(=O)C(CC)n1cnc2c(nnn2-c2ccc(F)cc2)c1=O (stereo not drawn)	.	2.1	0.3%	8.0	1.7%	6.1%
Oc1ccc(CN2CCCc3ccccc32)c2cccnc12	?	-93.3*	3.0%	0.4	10.4%	28.2µM*
CCn1c(C)nc2cc(C(=O)N/N=C/c3cccc(OC)c3O)ccc21	3.3%	-79.9*	-21.3%	-92.8*	?	-27.6%
CCOc1ccccc1N1CCN(C2=C(NS(=O)(=O)c3cccs3)C(=O)c3ccccc3C2=O)CC1	?	-65.2*	11.5%	-75.6*	?	.
COc1ccc(C2=NN(c3nc(-c4ccccc4)c(CC(=O)O)s3)C(c3ccco3)C2)cc1 (stereo not drawn)	8.9%	-4.7	9.8%	-0.4	?	31.6µM*
CN(C)c1ccc(N=Nc2ccc(C(=O)O)cc2)cc1	.	-11.3	-2.5%	-5.8	?	.
CC[C@](N)(CCC(=O)O)C(=O)O	8.6%	.	.	.	.	.
O=C(CNC(=O)C1COc2ccccc2O1)N/N=C/c1ccc(O)cc1O (stereo not drawn)	-24.3%	-87.9*	-1.0%	-88.4*	.	0.0%
Cc1ccc(N2C(=O)N(CC(=O)N3c4ccccc4CC3C)C(=O)C2C)cc1 (stereo not drawn)	.	-2.1	-18.8%	1.9	.	-8.8%
Cc1c(Cl)cccc1NC(=O)C1NC(=O)CC1c1ccccc1 (stereo not drawn)	2.5%	-3.3	10.0%	-3.0	-9.7%	.
COc1cccc(C(=O)N/N=C/C(Br)=C/c2ccccc2)c1	-23.8%	-27.9	1.2%	-87.9*	?	-13.2%
O=C(O)CNC(=O)CC1S/C(=N/N=C2/NC(=O)CS2)NC1=O (stereo not drawn)	?	-66.8*	15.8%	?	3.9%	.
CC1=C/C(=N\N=C2\NC(=O)C(CC(=O)Nc3ccccc3)S2)CC(C)(C)C1 (stereo not drawn)	-11.4%	-0.1	-4.4%	.	5.2%	-3.2%
O=C(CSc1ccc(-c2ccccc2)nn1)NC1CCCCC1	.	-4.2	4.7%	-10.5	-0.1%	.
Cn1ncc(Cl)c1C(=O)N/N=C/c1ccccn1	-15.2%	-79.8*	0.7%	-74.6*	?	-15.6%
Nc1[nH]c(N=NC(=O)c2ccccc2O)c2ccccc12	-16.4%	-77.7*	0.7%	?	14.2%	-11.2%
O=C(N/N=C/c1ccccc1O)C1CC(=O)N(c2ccc(Cl)cc2)C1 (stereo not drawn)	.	?	-5.3%	-84.0*	-4.1%	.
Cc1ccc(N2CCOCC2)c2c1C(=O)c1ccccc1C2=O	-0.5%	-75.9*	-0.5%	?	?	14.1µM*
COc1ccc(Nc2cc3n(c(=O)n2)CCc2cc(OC)c(OC)cc2-3)cc1	.	-78.5*	0.3%	?	?	.
O=C(N/N=C/c1cccc2nccnc12)c1ccncc1	.	-68.4*	0.5%	-89.2*	?	?
O=C(Nc1nccs1)c1ccccn1	-24.7%	-86.8*	0.5%	?	-1.0%	?
SMILES	CBFb RUNX1 block	Six1-Eya2 inh	Eya2 inh	CtBP-E1A inh	MBNL1 CUG block	L3MBTL1 block
Cc1cc(C(=O)N/N=C\c2cc(C(C)(C)C)ccc2O)n[nH]1	.	?	3.3%	-67.9*	-0.2%	.
CCN=c1scc(-c2cccs2)n1/N=C/c1cc(OC)ccc1O	-13.6%	?	1.4%	?	.	-6.8%
NC(=O)[C@@H]1CCOc2c(I)cc([N+](=O)[O-])cc2C(=O)N[C@@H](CO)C(=O)NCC(=O)N1	4.8%[2.36 µM]	-20.0	10.3%	-1.6	?	3.7%
Cc1ccc(C)c(NC(=O)CSc2n[nH]c(-c3ccccn3)n2)c1	.	-77.4*	4.1%	-92.1*	-0.1%	.
CCOc1ccc(/C=N/NC(=O)c2[nH]ncc2Br)c(O)c1	-22.4%	-82.9*	0.9%	-91.8*	17.8%	-2.7%
O=C(CCN1C(=O)/C(=C/c2ccco2)SC1=S)Nc1ccc(O)cc1C(=O)O	.	-67.7*	3.6%	0.0	?	.
NC(=O)NC(=O)CC1S/C(=N/N=C/c2ccccc2)NC1=O (stereo not drawn)	-0.5%	8.3	0.5%	-3.0	4.8%	3.4%
S=C(NCCCN1CCOCC1)NC1CC1	1.8%	-0.2	-12.0%	8.3	-3.4%	-4.2%[11.4 µM]
O=C(CSc1n[nH]c(-c2ccccn2)n1)Nc1cccc(Cl)c1	.	-92.5*	-9.7%	-96.8*	2.0%	.
CC(C)N=c1scc(-c2cccs2)n1/N=C/c1ccc(O)c(O)c1O	?	-76.3*	-23.4%	?	.	?
COC(=O)[C@@H](NC(=O)O[C@@H]1C(=O)c2cc(Br)ccc2O[C@H]1c1cccc(OC)c1)C(C)C	-6.3%	.	-4.9%	.	-6.5%	-4.0%
NC(=O)c1ccc(Nc2nnc(-c3ccc(O)cc3)c3ccccc23)cc1	-3.2%	?	5.3%	-3.4	?	-2.9%
CCOC(=O)C(C)Sc1ccc2nnc(CCNS(=O)(=O)c3ccccc3)n2n1 (stereo not drawn)	-0.7%	4.6	-10.1%	.	8.8%	.
Cn1c2ccccc2c2cc([N+](=O)[O-])ccc21	8.4%	-4.0	4.9%	0.7	34.3%	2.5%
COc1ccc(O)c(/C=N/NC(=O)c2cc(=O)[nH]c3ccccc23)c1	.	-91.9*	-8.8%	?	18.6%	?

Assay outcomes: PubChem BioAssay, National Center for Advancing Translational Sciences (NCATS)
